In the library only some 21% were active in any assay of this set; here they are far more common.
NS1 inh = qHTS Assay for Inhibitors of Influenza NS1 Protein Function. 0.4% of 270,000 active. Potency, µM (top dose mostly 46.1 µM), without a hit: top-dose activity, positive = more growth; calls by dose curve; further: potency means the concentration at half of the fitted maximal effect; actives are rising curves; nearly all actives have a fitted effect of over 50% in size
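Compounds were scored for reversing the slow growth caused by influenza A NS1 in S. cerevisiae, measured by optical density at 600 nm. Assay medium contained 2% galactose at pH 6.0; NS1-free yeast of the same strain were the positive control.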
Pf growth 48h = Primary qHTS for delayed death inhibitors of the malarial parasite plastid, 48 hour incubation; 5.9% of 310,000 active; P. falciparum luciferase growth in erythrocytes, 48 h; Potency, µM (series often up to 28.7 µM), inactives show at the top dose activity change, negative = inhibition, actives largely listed as inhibitors; further: potency means the concentration at half of the fitted maximal effect; on the % scale 0 is the no-effect control and ±100 the full control effect
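In quantitative HTS format, infected erythrocytes bearing luciferase-reporter parasites were treated for a single generation at 37 C. Luminescence after adding detection reagent served as the growth measure.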
Shiga toxin inh = A qHTS for Small Molecule Inhibitors of Shiga Toxin | Vero cells, Shiga toxin protein synthesis inhibition reporter | inhibition, % at 38.7 µM | 9.2% of 290,000 active; in the data active means inhibition mostly above about 28%, no sharp cut-off; inactive means mostly below about 43%; further: 0% is about no effect
Pf growth 96h = Primary qHTS for delayed death inhibitors of the malarial parasite plastid, 96 hour incubation | P. falciparum luciferase reporter growth, 96 h | Potency, µM (titrated, usually from 28.7 µM), inactives show at the top dose activity change, negative = inhibition, actives largely listed as inhibitors | 6.9% of 320,000 active; further: potency means the concentration at half of the fitted maximal effect; on the % scale 0 is the no-effect control and ±100 the full control effect
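Erythrocytes infected with luciferase-expressing P. falciparum were dispensed at 2% hematocrit and 0.05% parasitemia (final), then incubated with compounds 96 hours at 37 C in 5% CO2. Luminescence after detection reagent addition reported growth.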
Cycloheximide cs = Cycloheximide Counterscreen for Small Molecule Inhibitors of Shiga Toxin. cell reporter, cycloheximide protein synthesis inhibition counterscreen. max response, %. 12% of 300,000 active. AID 2314, 2010; in the data active means max response mostly above about 13%, no sharp cut-off; inactive means mostly below about 14%; further: read at 38.3 µM for the half of the compounds with a filed dose; 0% is about no effect
Starred values were filed as active, the others as inactive. Unless noted, the call rests on the fitted dose curve; in most records, active means well fitted inhibition curve with a large enough effect; inconclusive means small, poorly fitted or top-dose-only effect, or another doubt; inactive means no such curve, though single readings can be large or run the other way.

What do the screens show for `CSc1ccc(/C=N/n2c(C)nnc2C)cc1`?
Pf growth 48h: 6%; Shiga toxin inh: -9; Pf growth 96h: 18%; Cycloheximide cs: -3

What do the screens show for `O=C(O)CCC(=O)N1N=C(c2c(-c3ccccc3)c3cc(Cl)ccc3[nH]c2=O)CC1c1ccccc1` (stereo unspecified)?
NS1 inh: 2%; Pf growth 48h: inconclusive; Shiga toxin inh: -9; Pf growth 96h: inconclusive; Cycloheximide cs: -2

Results for O=C(NC(Nc1ncc(S(=O)(=O)c2ccc([N+](=O)[O-])cc2)s1)(C(F)(F)F)C(F)(F)F)c1ccc(Cl)cc1 ?
NS1 inh: -20%; Pf growth 48h: 9.3µM*; Shiga toxin inh: -11; Cycloheximide cs: 8

What do the screens show for `COc1cc(OC)cc(C(=O)NNC(=O)CN2C(=O)NC3(CCCC3)C2=O)c1`?
Pf growth 48h: -4%; Pf growth 96h: 16%

Results for CC(C)Nc1ccc(C(CC(N)=O)NC(=O)Cc2ccc(Br)cc2)cc1[N+](=O)[O-] (stereo unspecified) ?
NS1 inh: 3%; Pf growth 48h: inconclusive; Shiga toxin inh: -2; Pf growth 96h: -3%; Cycloheximide cs: -2

What do the screens show for `O=C(c1cccc(-c2nnc(-c3ccccc3)o2)c1)N1CCCCC1`?
NS1 inh: -34%; Pf growth 48h: -15%; Shiga toxin inh: 66*; Pf growth 96h: -1%; Cycloheximide cs: 51*

What do the screens show for `COc1cccc(-c2nc(C(=O)NCCCN3CCOCC3)cc3c2[nH]c2ccccc23)c1`?
NS1 inh: -10%; Pf growth 48h: 13µM*; Shiga toxin inh: 1; Pf growth 96h: 8.3µM*; Cycloheximide cs: 1

Results for O=C(Nc1nc(=O)[nH]s1)c1ccccc1 ?
Pf growth 48h: 17%; Shiga toxin inh: 2; Pf growth 96h: -20%; Cycloheximide cs: 7

How did Cc1ccc(C2CCN(C(=O)Nc3ccccc3)C2)cc1 (stereo unspecified) do in these assays?
NS1 inh: -83%; Pf growth 48h: 64%; Shiga toxin inh: 150*; Pf growth 96h: -2%; Cycloheximide cs: 39*

How did O=C(Nc1ccccc1)c1ccc(NCCN2CCOCC2)c(S(=O)(=O)N2CCOCC2)c1 do in these assays?
NS1 inh: -20%; Pf growth 48h: -16%; Shiga toxin inh: -8; Cycloheximide cs: -2

Results for Cc1cccc(C)c1NC(=O)COC(=O)c1cccc2c1C(=O)c1ccccc1C2=O ?
NS1 inh: -7%; Pf growth 48h: 10%; Shiga toxin inh: -1; Pf growth 96h: -17%; Cycloheximide cs: -5

How did CS(=O)(=O)Cc1ccc(C(=O)N2CCCC2c2cccs2)cc1 (stereo unspecified) do in these assays?
NS1 inh: 4%; Pf growth 48h: 24%; Shiga toxin inh: -5; Pf growth 96h: 13%; Cycloheximide cs: 0

What do the screens show for `COc1ccc(S(=O)(=O)N(C)c2ccc(C(=O)Nc3cccnc3)cc2)cc1`?
NS1 inh: -13%; Pf growth 48h: inconclusive; Shiga toxin inh: -7; Pf growth 96h: inconclusive; Cycloheximide cs: -3

Results for CC1CN(c2cc(-c3ccccc3)c3ccccc3n2)CC(C)O1 (stereo unspecified) ?
NS1 inh: -22%; Shiga toxin inh: 37; Pf growth 96h: 2.6µM*; Cycloheximide cs: -3

Results for OC1OC[C@H](O)[C@H](O)[C@H]1O (stereo partly specified) ?
Shiga toxin inh: -1; Cycloheximide cs: -6

How did Cc1c(C(=O)N2CCc3ccccc32)oc2c1C(=O)CC(C)(C)C2 do in these assays?
NS1 inh: -9%; Pf growth 48h: 21%; Shiga toxin inh: 69*; Pf growth 96h: 20%; Cycloheximide cs: 32*

How did COc1cccc(CNC(=O)CCC2CCCN(C(=O)C3=CC(=O)CC(C)(C)O3)C2)c1 (stereo unspecified) do in these assays?
NS1 inh: 1%; Pf growth 48h: -9%; Shiga toxin inh: -4; Pf growth 96h: inconclusive; Cycloheximide cs: 1

What do the screens show for `COc1ccc(-c2cc(C(=O)NCCN3CCOCC3)no2)cc1OC`?
NS1 inh: -8%; Pf growth 48h: 4%; Shiga toxin inh: -1; Pf growth 96h: 166%; Cycloheximide cs: -5

How did O=C(Nc1cccc(-c2ccc(N3CCOCC3)nn2)c1)c1ccc([N+](=O)[O-])cc1 do in these assays?
Pf growth 48h: inconclusive; Pf growth 96h: 9.3µM*

How did CC(=O)Nc1cc2ccccc2oc1=O do in these assays?
Pf growth 48h: 10%; Shiga toxin inh: 22; Pf growth 96h: 235%; Cycloheximide cs: 13

Results for Cc1ccc(/C=N/c2sc3c(c2C(N)=O)CCCC3)o1 ?
Pf growth 48h: 278%; Shiga toxin inh: 60*; Pf growth 96h: inconclusive; Cycloheximide cs: 37*

How did Cc1cc(NC(=O)CN2CCCCC2)no1 do in these assays?
Pf growth 48h: -2%; Shiga toxin inh: 25; Pf growth 96h: 37%; Cycloheximide cs: -2

What do the screens show for `CCOC(=O)C1CCN(S(=O)(=O)c2ccc(-c3nc4ccccc4s3)s2)CC1`?
NS1 inh: -9%; Pf growth 48h: 37%; Shiga toxin inh: 69*; Pf growth 96h: inconclusive; Cycloheximide cs: 45*

Results for CCCCc1nc2cc(C(=O)N3CCCC(OCCC)C3)ccc2o1 (stereo unspecified) ?
NS1 inh: -21%; Pf growth 48h: 7%; Shiga toxin inh: 103*; Pf growth 96h: -9%; Cycloheximide cs: 48*

How did CCOC(=O)C1=C(C)N=c2s/c(=C\c3ccc(OC(C)=O)c(OCC)c3)c(=O)n2C1/C=C/c1ccccc1 (stereo unspecified) do in these assays?
NS1 inh: inconclusive; Pf growth 48h: 10µM*; Shiga toxin inh: -6; Pf growth 96h: 20%; Cycloheximide cs: -2

What do the screens show for `Fc1cccc(NCc2cn3ccccc3n2)c1`?
NS1 inh: -5%; Pf growth 48h: -52%; Shiga toxin inh: 126*; Pf growth 96h: 21%; Cycloheximide cs: 51*

Results for O=S(=O)(c1ccc2c(c1)OCCO2)N(Cc1ccc(F)cc1)Cc1nnc(-c2cccs2)o1 ?
NS1 inh: -31%; Pf growth 48h: -2%; Shiga toxin inh: -43; Pf growth 96h: -34%; Cycloheximide cs: 2

What do the screens show for `C=C(NC(=O)C(=C)NC(=O)c1csc(C2=NC3c4csc(n4)C4NC(=O)c5csc(n5)C([C@@](C)(O)C(C)O)NC(=O)C5CSC(=N5)/C(=C\C)NC(=O)C(C(C)O)NC(=O)c5csc(n5)[C@]3(CC2)NC(=O)C(C)NC(=O)C(=C)NC(=O)C(C)NC(=O)C(C(C)CC)NC2C=Cc3c(C(C)O)cc(nc3C2O)C(=O)OC4C)n1)C(N)=O` (stereo partly specified)?
Pf growth 48h: 0.83µM*; Pf growth 96h: 0.74µM*

What do the screens show for `COc1cccc(-c2cc(C(=O)N3C(C)CCCC3C)no2)c1` (stereo unspecified)?
NS1 inh: -105%; Shiga toxin inh: 72*; Pf growth 96h: 8%; Cycloheximide cs: 100*

How did COc1cc(-c2nnc(SCc3cc(=O)oc4cc(C)ccc34)o2)cc(OC)c1OC do in these assays?
NS1 inh: 16%; Pf growth 48h: inconclusive; Shiga toxin inh: 63; Pf growth 96h: inconclusive; Cycloheximide cs: 29*

Results for CCOC(=O)C1CCN(C(=O)c2cc3cc(Br)ccc3oc2=O)CC1 ?
NS1 inh: -3%; Pf growth 48h: 5%; Shiga toxin inh: 6; Pf growth 96h: 40%; Cycloheximide cs: -7

Bioassay records as filed in PubChem BioAssay.
